An excerpt weighted towards active compounds, which were near 3.5% of everything screened.
MITF primary = human MITF inhibition, primary screen; inhibition, % at 2.6 µM; hit rate 0.91% among 650,000; AlphaScreen MITF homodimerization, bead proximity signal; AID 1259374; in the data active means inhibition above about 50%
FBW7 act = activators of human E3 ligase FBW7 | AID 1259310 | AlphaScreen FBW7–phospho-cyclin E peptide binding, activator screen | hit rate 0.13% among 650,000 | Q969H0 | normalized activity (activation), % at 26.1 µM; in the data active means normalized activity above about 1.9%;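 further: purified mutant Fbw7 with reduced substrate affinity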
TEAD-YAP block = TEAD-YAP interaction inhibition; inhibition, % at 9.12 µM; hit rate 1.4% among 640,000; HEK-TIYL cells, TEAD-Gal4/YAP UAS-luciferase luminescence; in the data active means inhibition above about 32%
GPR151 ag = human GPR151 activation. Q8TDV0. PathHunter beta-arrestin GPR151 cells, luminescence. activation, % at 11.2 µM. hit rate 1% among 650,000; in the data active means activation above about 4.9%
Each line names hits and unclear results; the compound was inactive in the other large screens.

CCOC(=O)c1ccc2c(c1)C1C=CCC1C(c1ccc(C(=O)O)cc1)N2 (centres undefined)	MITF primary 68
O=[N+]([O-])c1ccc(C=Nc2ccc(N=Cc3ccc([N+](=O)[O-])o3)cc2)o1	none
COc1ccc2cc(CN(CC3CCCO3)C(=O)Nc3ccccc3OC)c(=O)[nH]c2c1 (centres undefined)	TEAD-YAP block 54
COc1cc(/C=C2\SC(N3CCOCC3)=NC2=O)ccc1O	TEAD-YAP block 54
CN(C)S(=O)(=O)c1cc(C(=O)O)ccc1Cl	none
COc1ccccc1N1CCN(S(=O)(=O)c2ccc(C(C)(C)C)cc2)CC1	none
CCCCNC(=O)CSc1nnc(-c2cccnc2)n1-c1ccccc1OC	none
O=C1ON=C(c2ccccc2)/C1=C\c1ccccc1O	MITF primary 67.6
COc1ccccc1CNc1nc(C)nc2sc(C)c(C)c12	TEAD-YAP block 46
O=C(O)CCN1C(=O)/C(=C\c2ccccn2)SC1=S	none
c1ccc(Oc2cccc(OCCCN3CCNCC3)c2)cc1	none
O=C(Nc1ccc(-n2cccn2)cc1)C1CCN(Cc2nc3c(s2)CCCC3)CC1	TEAD-YAP block 37.7
CCOC(=O)C1CCN(C(=O)Nc2ccc(NC(=O)C3CCN(C(=O)OCC)CC3)cc2)CC1	FBW7 act 6.1
COc1ccc(C(=O)N2CCN(Cc3c[nH]c4ccccc34)CC2)cc1OC	none
O=[N+]([O-])c1ccc(N2CCCC2)cc1N1CCc2ccccc2C1	TEAD-YAP block 73
O=c1c2ccccc2cnn1-c1nc2ccccc2s1	TEAD-YAP block 90
CCN(C(=O)Cn1ncc2c(=O)oc3ccccc3c21)c1ccccc1C	none
COc1cc(C2Nc3ccccc3NC3=C2C(=O)CC(c2ccccc2Cl)C3)cc(Br)c1O (centres undefined)	TEAD-YAP block 43
O=C(Cn1nnc(-c2ccccc2NC(=O)c2ccc(F)cc2)n1)NCc1cccs1	FBW7 act 2.5
COC(=O)c1ccccc1NC(=O)CN(c1cccc(Cl)c1Cl)S(C)(=O)=O	none
CN1/C(=C/C=C(C#N)C#N)C=Cc2ccccc21	none
COc1ccc(C(=O)OCC(=O)NC(=O)NC2CCCC2)c(O)c1	none
Cc1cc(C)nc(-n2ncc(Cl)c(Cl)c2=O)n1	TEAD-YAP block 86.0
COc1ccc(OCCCNCCO)cc1	TEAD-YAP block 41
O=C1c2cccc3c(Oc4ccccc4[N+](=O)[O-])ccc(c23)C(=O)N1n1cnnc1	TEAD-YAP block 36
CCOC(=O)Cc1csc(NC(=O)CSc2nc(C)nc3sc(C)c(C)c23)n1	none
Cc1ccc(Nc2nc(-c3ccccn3)cs2)cc1	TEAD-YAP block 55
CSc1ccc(C(=O)NCc2nc(-c3ccncc3)n[nH]2)s1	none
COc1ccccc1/C=C(\NC(=O)c1ccccc1)C(=O)Nc1cccc(O)c1	TEAD-YAP block 40.5
O=C(NNc1ncnc2c1cnn2-c1ccc(F)cc1)c1cccs1	none
CCn1c(C)nc2cc(C(=O)NNC(=O)NC3CCCCC3)ccc21	none
FC(F)(F)c1cccc(-c2cc(NCCCn3ccnc3)nc(-c3ccccn3)n2)c1	none
CCN(CC)c1ccc(/C=C2\SC(=S)N(CCCC(=O)O)C2=O)cc1	TEAD-YAP block 92.5
CC(C)n1cnc2c(NCc3nc4ccccc4[nH]3)nc(-c3cccc(N)c3)nc21	TEAD-YAP block 84
O=C1Nc2cc(C(=O)N3CCN(Cc4ccc5c(c4)OCO5)CC3)ccc2NC1CSCc1ccc(F)cc1 (centres undefined)	TEAD-YAP block 48
CCN1CCN(C(c2ccccc2F)c2nnnn2C2CCCC2)CC1 (centres undefined)	none
Cc1ccc(C)n1-c1ccc(Cl)c(C(=O)O)c1	none
Cc1nnnn1CC(=O)NC(c1ccccc1)c1ccccc1	none
c1ccc(Nc2nc(Nc3ccncc3)nc3nc[nH]c23)cc1	none
CN(C)CCOc1ccc(-c2ccccc2)cn1	none
O=C(Nc1nnc(-c2ccccc2)s1)c1c(F)cccc1Cl	none
COc1ccc(S(=O)(=O)N2c3ccc(C)cc3C(C)=CC2(C)C)cc1	TEAD-YAP block 62
Cc1cc(C)c2cc3c(N)c(C(=O)N4CC(=O)Nc5ccccc54)sc3nc2c1	none
COc1ccc(-c2nc3cc(NC(=S)NC(=O)c4cc5ccccc5o4)ccc3o2)cc1	none
O=C(O)C1Nc2c(C(=O)N3CCCC3)cccc2C2C=CCC12 (centres undefined)	MITF primary 80.0
O=C1NC(=S)S/C1=C\c1ccc2c(c1)OCO2	none
O=C(O)c1ccc2oc(-c3ccccc3)nc2c1	TEAD-YAP block 54.6
CC(C)C(CO)Nc1nccn2c(-c3ccc(C(=O)NC4CC4)cc3)cnc12 (centres undefined)	TEAD-YAP block 51
Cc1cccnc1NC(c1ccc([N+](=O)[O-])cc1)c1ccc2cccnc2c1O (centres undefined)	TEAD-YAP block 70
COc1ccc(NC(=O)COC(=O)CNc2ccc(C(F)(F)F)cc2[N+](=O)[O-])cc1	none
Cc1cccc(NC(=O)c2ccc(N3C(=O)C4C5C=CC(C6CC56)C4C3=O)cc2)c1 (centres undefined)	none

Compound activity (PubChem)
